Bioassay records deposited in PubChem BioAssay by Johns Hopkins Ion Channel Center.
KCNQ2 block – blocks the rat KCNQ2 potassium channel; 310,000 tested, 1.1% active; CHO-K1 KCNQ2, FluxOR thallium flux, 20 min; stronger effect = lower value; O88943; B-score at 10 µM; AID 2156;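 active means fluorescence ratio B-score at most minus 3 library SDs, with starting brightness B-score within 2 library SDs, cut at about -5.5 in these data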
KCNQ2 pot – KCNQ2 (rat) channel potentiation. B-score at 10 µM. CHO-K1 KCNQ2, FluxOR thallium flux fluorescence; stronger effect = higher value. AID 2239. O88943. 310,000 tested, 0.54% active;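 active means fluorescence ratio B-score at least 3 SD of library B-scores, with initial fluorescence B-score within 3 of them, cut at about 5.3 in these data; same plate scores as AID 2156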;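 further: B-score of peak minus minimum over baseline fluorescence ratio after K+ and Tl+ stimulus; positive B-score means potentiation of KCNQ2 with more thallium influx and brighter signal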
Kir21 conf inh – confirmation of mouse Kir2.1 potassium channel inhibitors; 2,300 tested, 41% active; shares compounds with KCNQ2 pot; Kir2.1-expressing cells, FluxOR thallium flux fluorescence; stronger effect = lower value; Tl flux remaining, % of negative control (stronger effect = lower value), % at 10 µM; AID 2032;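 active means Primary-screen hit whose thallium flux fell at least 3 control SD below untreated wells in both duplicates, with normal baseline fluorescence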;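 further: 0% = blank wells without stimulus and 100% = stimulated no-compound controls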
Target sequence (P35561 whole entry, looked up): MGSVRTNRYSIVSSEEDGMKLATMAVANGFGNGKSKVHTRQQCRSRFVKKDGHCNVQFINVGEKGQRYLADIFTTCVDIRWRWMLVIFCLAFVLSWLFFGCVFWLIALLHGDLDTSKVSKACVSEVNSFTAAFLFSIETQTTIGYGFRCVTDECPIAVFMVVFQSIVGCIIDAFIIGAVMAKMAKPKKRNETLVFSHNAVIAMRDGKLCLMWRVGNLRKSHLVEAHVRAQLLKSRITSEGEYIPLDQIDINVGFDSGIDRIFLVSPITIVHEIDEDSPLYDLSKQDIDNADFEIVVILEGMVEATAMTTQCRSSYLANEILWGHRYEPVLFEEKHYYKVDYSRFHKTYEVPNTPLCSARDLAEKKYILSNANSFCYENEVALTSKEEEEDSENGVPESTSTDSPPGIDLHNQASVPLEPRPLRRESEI
HEK293 ctr – parental HEK293 activity in Kir2.1 inhibitor counter-screen; FluxOR signal as % of negative control (100 = no effect), % at 10 µM; AID 2105; shares compounds with KCNQ2 pot; parental HEK293 cells, FluxOR thallium flux fluorescence; 0% = unstimulated blank wells; 2,300 tested, 19% active;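 active means dye signal at least 3 control SD above or below untreated wells in both duplicates, raw fluorescence within 3, either direction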;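 further: percent is based on the flux ratio of peak minus minimum fluorescence over baseline F0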
CHO-K1 Tl ctr – alters thallium flux in parental CHO-K1 cells, KCNQ2 counter-screen; FluxOR thallium flux fluorescence; zero = vehicle mean+3SD, 100% = vehicle-minus-blank window; shares compounds with KCNQ2 pot; 1,200 tested, 43% active; activity increase over 3SD of controls, % at 10 µM; AID 2282;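 active means signal rise of at least 3 SD above the untreated control mean, in both duplicate wells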;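 further: counter screen of KCNQ2 potentiator hits so any rise reflects channel-independent effects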
KCNQ1 pot spec – tests whether KCNQ2 potentiators also act on human KCNQ1 | shares compounds with KCNQ2 pot | CHO KCNQ1 stable, FluxOR thallium flux fluorescence; beyond 3SD, as % of vehicle-control signal | activation over 3SD threshold, % at 10 µM | 1,200 tested, 28% active | AID 2283;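 active means fluorescence ratio rise of at least 3 SD of vehicle wells above their mean, in both replicate wells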;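 further: 0% = vehicle mean plus 3 SD and 100% = vehicle minus unstimulated blank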
KCNQ2 pot conf – confirmation of rat KCNQ2 potassium channel potentiators; shares compounds with KCNQ2 pot; CHO-KCNQ2 cells, FluxOR thallium flux fluorescence; potentiation, less the hit threshold, % at 10 µM; 1,200 tested, 68% active; AID 2287;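 active means fluorescence ratio rising 3 SD or more over the vehicle control mean in both replicates, plus primary screen hit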;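 further: peak minus minimum thallium fluorescence divided by baseline after K/Tl stimulus; 0% = vehicle mean plus 3 SD and 100% = vehicle minus unstimulated blank difference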
Kir21 spec – tests whether KCNQ2 potentiators also affect mouse Kir2.1; shares compounds with KCNQ2 pot; 1,200 tested, 2% active; activity over 3SD threshold, % at 10 µM; HEK293 Kir2.1, FluxOR thallium flux fluorescence;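 active means fluorescence ratio rise of at least 3 SD above the vehicle-control mean, seen in both replicates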;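 further: 0% = vehicle mean plus 3 SD and 100% = vehicle minus no-stimulus blank window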
KCNQ2 W236L pot – rat KCNQ2 W236L mutant potentiation by KCNQ2 potentiators; AID 2558; 940 tested, 10% active; shares compounds with KCNQ2 pot; CHO KCNQ2-W236L, automated patch clamp current; current increase over 3SD of negative controls (%), stronger effect = higher value, % at 25 µM;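 active means current increase at least 3 SD of the untreated controls above them in both duplicate recordings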
* hit, by the source's call; i = inactive; x = not tested or not shown. An excerpt weighted towards active compounds, which were near 1.6% of everything screened.

SMILES	KCNQ2 block	KCNQ2 pot	Kir21 conf inh	HEK293 ctr	others
CCN(CC)CCCNc1ccc(-c2nnc(-c3ccc(OCC(C)C)cc3)o2)cn1	-7.32*	-7.32	65.0%*	i
c1ccc(CNc2c3ccccc3nc3ccccc23)cc1	i	1.06	23.5%*	i
CC(C)N(Cc1ccccc1)S(=O)(=O)c1ccc(Cl)nc1	i	x	65.0%*	i
Cc1ccc(-c2cc(C(=O)Nc3nccs3)c3ccccc3n2)c(C)c1	i	x	x	x
O=c1c2cc(Br)ccc2nc(-c2cccc(C(F)(F)F)c2)n1O	i	27.7*	i	611.0%*	CHO-K1 Tl ctr=-11.5;KCNQ1 pot spec=-12.6;KCNQ2 pot conf=92.2*;Kir21 spec=13.8*;KCNQ2 W236L pot=i
CCOC(=O)CSC1=C(C#N)C(c2ccc(F)cc2)C(C(C)=O)=C(C)N1 (centres undefined)	i	8.06*	i	i	CHO-K1 Tl ctr=13.6*;KCNQ1 pot spec=-20.4;KCNQ2 pot conf=4.6*;Kir21 spec=-44.4;KCNQ2 W236L pot=i
COc1ccc(C[C@H]2CN3C(=NC[C@@H]3C(C)C)N2CCNC(=O)c2ccc(C)c(Br)c2)cc1	i	x	49.0%*	i
NC(=O)C1CCN(C(=O)C2CCC(=O)N(Cc3ccc(Cl)cc3)C2)CC1 (centres undefined)	i	x	x	x
Cc1cc(-c2ccccc2)nc(N(C)NC(=O)c2c(F)cccc2F)c1S(C)(=O)=O	i	x	x	x
Cc1ccccc1OCCNc1cc(N2CCNCC2)ccc1[N+](=O)[O-]	i	x	35.5%*	i
CN1CCN(C(=O)CCc2ccc(S(=O)(=O)NC3CCCCC3)cc2)CC1	i	x	x	x
COc1cc(NC(=O)c2n[nH]c(=O)c3ccccc23)cc(OC)c1	i	x	x	x
O=C(NC(Cc1ccccc1)c1ccc2c(c1)OCCCO2)c1ccccc1F (centres undefined)	i	x	x	x
COCCCNC(=O)/C=C/c1cccc(Cl)c1	i	0.23	x	x
COc1cccc(N2CCN(C(=O)c3cccn4c(=O)c5c(C)c(C)sc5nc34)CC2)c1	i	x	x	x
Cc1nnc(Sc2nc3c(c(=O)[nH]c(=O)n3C)n2CCc2ccccc2)s1	i	0.12	x	x
Nc1nnc(SCC(=O)Nc2cc(C(F)(F)F)ccc2N2CCOCC2)s1	i	x	x	x
COc1ccc(CNCc2ccco2)cc1OCc1ccccc1	i	0.49	x	x
CC(C)OC(=O)c1c(NS(=O)(=O)c2ccccc2)sc2c1CCCC2	i	2.2	i	i
O=S(=O)(NCC(c1cccnc1)N1CCN(c2ccc(F)cc2)CC1)c1cccs1 (centres undefined)	i	x	x	x
CCOc1ccc(N2CC(O)(c3cccs3)[N+]3=C2CCCC3)cc1 (centres undefined)	i	1.22	x	x
COc1ccc(CNC(=O)c2csc(Cc3ccc(OC)cc3)n2)cc1	i	x	52.0%*	i
CCOCc1cn(CC(=O)c2ccc([N+](=O)[O-])cc2)c(C)nc1=N	i	x	i	i
CCN(Cc1ccccc1)C(=O)CS(=O)(=O)c1ccccc1	i	0.6	x	x
COc1ccc(Cl)c(N2CCN(CCCNC(=O)Nc3ccc(C)cc3)CC2)c1	i	x	69.5%*	i
SMILES	KCNQ2 block	KCNQ2 pot	Kir21 conf inh	HEK293 ctr	others
CCCc1nc2sc3c(c2c(=O)n1N)CCC3	i	x	x	x
Nc1nc(CN2CCc3ccccc3C2)nc(Nc2ccccc2)n1	i	x	x	x
Cc1noc(C)c1CSCC(=O)Nc1ccccc1N1CCCCC1	i	x	56.0%*	76.0%*
CC(C)C[C@H](N)c1nnc(S(=O)(=O)Cc2cccc(F)c2)o1	i	x	72.5%*	i
CC(=O)NC1=NC(=O)C(C)S1 (centres undefined)	i	0.7	x	x
COC(=O)c1ccsc1NC(=O)CCc1ccccc1	i	x	x	x
COc1ccc(N=C2NN=C(c3ccc4c(c3)OCCO4)CS2)cc1	i	x	x	x
Cc1ccc(CN2CCNC(=O)C2CC(=O)N(Cc2c(C)nn(C)c2C)C2CC2)o1 (centres undefined)	i	0.43	x	x
COc1ccc(C2(O)C(=O)Nc3ccc(C)cc32)cc1 (centres undefined)	i	x	x	x
COc1cccc(NC(=O)CCN2CCN(c3ccccc3F)CC2)c1	i	0.6	x	x
O=[N+]([O-])c1cc(C(F)(F)F)ccc1Sc1ccc2ccccc2n1	i	x	x	x
COc1cc(NC(=S)NC(C)=O)ccc1NC(=O)C(C)C	i	x	x	x
CCOc1cc(/C=N/NC(=O)CSc2nncn2C)ccc1OCc1ccccc1	i	0.23	x	x
Nc1ccc(N=Nc2ccccc2O)c(N)c1	i	0.67	x	x
CCSc1nc2c(sc3ccccc32)c(=O)n1C(C)C	i	6.03*	i	243.5%*	CHO-K1 Tl ctr=29.2*;KCNQ1 pot spec=1.2*;KCNQ2 pot conf=24.9*;Kir21 spec=-33.6;KCNQ2 W236L pot=i
CCOC(=O)N1CCN(C(=O)CN(c2ccc(OC)cc2)S(C)(=O)=O)CC1	i	26.6*	i	i	CHO-K1 Tl ctr=15.1*;KCNQ1 pot spec=-11.7;KCNQ2 pot conf=-24.3;Kir21 spec=-36.5
NC(=NCCc1c[nH]c2ccccc12)NC(=O)c1ccc(F)cc1	i	0.4	34.5%*	i
COc1cc2nc(Nc3ccc(F)cc3)nc(N)c2cc1OC	i	0.07	41.5%*	i
COc1ccc(CN2CCCC(C(=O)c3ccc4c(c3)OCO4)C2)c(F)c1 (centres undefined)	i	x	56.5%*	i
Cc1cc(C)cc(N(CCC#N)C(=O)COC(=O)CNC(=O)c2sc3ccccc3c2Cl)c1	i	0.39	x	x
O=C1NC(c2ccccc2)=C(c2nc3ccccc3s2)C(c2ccc(F)cc2)N1 (centres undefined)	i	8.72*	i	i	CHO-K1 Tl ctr=74.1*;KCNQ1 pot spec=-1.7;KCNQ2 pot conf=21.2*;Kir21 spec=-28.1;KCNQ2 W236L pot=33.9%*
CN(Cc1ccccc1)C(=S)NC(=O)c1cccs1	i	2.16	x	x
CCC(=O)N1CCCc2cc(S(=O)(=O)N3CCN(c4ncccn4)CC3)ccc21	i	0.63	x	x
O=C(c1ccco1)N(CCC(c1ccccc1)c1ccco1)Cc1ccco1 (centres undefined)	-6.76*	-6.76	72.0%*	i
